# Data reported in the OligoGym collection.
# Biological target: TSPYL2
# Test: pooled miR-30 sensor sort-seq; sequence = guide strand
# Settings: shRNA
# Further: reference of the scale not given here.
row,Sequence,sensor-assay potency score (higher = more potent)
1,ATAGATGTCCTCATCTTGCTGG,0.469
2,TTGACAATCACCATGTTTGTGA,0.272
3,TTGATAATCTCAGCAATCCTGT,-0.197
4,TCTCTGTCGTCATCATCGCTGC,-0.7
5,ATTGTCTTCAGGATTCTCGTTG,-0.109

# Biological target: TTC27
# Test: as above
# Settings: shRNA
row,Sequence,sensor-assay potency score (higher = more potent)
1,TTGCTGAACCTTGATAGTCTTC,-0.804
2,TTAAAAATCAATATCTTGCATT,-0.512
3,TTTTTCTCCAGCTCTTGTCTAA,-0.459
4,TACACACTCTTGAAACTCCTTA,0.361
5,TGAACCTTGATAGTCTTCCAAG,-1.57
6,TTCTTTTGAAAATTAGTGCAGA,-0.195
7,TACAGATGTATCTTTTACCAGC,-0.789
8,TATCCAACTGATCTTTTGCTTT,-0.994
9,TTACTTTTTGTTTTAATCGGAT,-0.347
10,TTCTAGAGTCACACAGCGCTGA,0.0912
11,TTTAAGGACCTGAACATCTTTG,-0.304
12,TACACTTGAGAGCTTCTTGTAA,-0.514

# Biological target: TTC7A
# Test: as above
# Settings: shRNA
row,Sequence,sensor-assay potency score (higher = more potent)
1,TTGTGGTCTTCTCCAATTCCTG,-1.59
2,TTGGCTTCGCTCATCTTCGGCT,-0.61
3,TTCAGATGCCTCGACGTGCTGT,-0.177
4,TTCCTCGATGTTGTCCTTGGGG,-0.621
5,TTTGATGACAAAAGCCTCCGAC,-0.154
6,TGGCACTGGAGATCTGTCGGAC,-0.75
7,TCTTGCTTGGACTTCAGGGTGG,0.115
8,TTCTGCAAGCTCACTGTCCGGT,0.427
9,TAGAGTACTGAGTGAGAAGTGG,-0.197
10,TCTCCTTCAAACACTGCTCCAG,-0.633
11,TTCATCTTGCTTGGACTTCAGG,-0.871
12,TTTGGCTTCGCTCATCTTCGGC,-0.912

# Biological target: TTLL3
# Test: as above
# Settings: shRNA
row,Sequence,sensor-assay potency score (higher = more potent)
1,TAGCTGTCGCGGTAGAACCACA,-1.71
2,TTGCACGCCAGCACAGAGCCGG,-1.05
3,TTTATTTGGTGTTGGATCCAGG,-0.616
4,TAAATCATCGAAGTCGAACAGC,-0.665
5,TTTGCCTTTGGCCTTGACCTTC,-0.876
6,TAGGGTATGACTTCCACTCAGA,-0.0416
7,TTCTGCACCACCCACTTGCCGT,-1.06
8,TGTCGCGGTAGAACCACACGGT,-0.291
9,ATCATCGAAGTCGAACAGCTGT,-0.524
10,TACTTCTGCACCACCCACTTGC,-0.25
11,TTGACCTTCCGACAGGTGCTAG,-0.947
